PubChem BioAssay AID651946 (Broad Institute, 2012)
Results with a measured potency or affinity are listed apart. Active and inactive are the calls of the source.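 The calls were made as follows: active = toxic compound whose fitted half-effect dose of signal loss is at most twice its top tested dose; inconclusive = flat fit losing 30 to 70% signal, or poor fit; inactive = the rest.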

Assay: HeLa cell viability loss – plate reader, dry powder, cytotoxicity control, dose response (AID 651946)

Compound | outcome
c1ccc(CSc2nnc(-c3cccnc3)o2)cc1 | inactive
c1ccc(-c2nnc(SCc3ccncc3)o2)cc1 | inactive
CS(=O)(=O)c1ccc(CSc2nnc(-c3ccccc3)o2)cc1 | inactive
FC(F)(F)c1cccc(-c2nnc(SCc3ccccc3)o2)c1 | inactive
COc1ccc(CSc2nnc(-c3ccc(Cl)cc3)o2)nc1 | inactive
CS(=O)(=O)c1cccc(CSc2nnc(-c3ccccc3)o2)c1 | inactive
CS(=O)(=O)c1ccccc1CSc1nnc(-c2ccccc2)o1 | inactive
Clc1ccccc1CSc1nnc(-c2ccccc2)o1 | inactive
c1ccc(CSc2nnc(-c3cscn3)o2)cc1 | inactive
c1ccc(CSc2nnc(-c3cccs3)o2)cc1 | inactive
c1ccc(CSc2nnc(-c3ccccn3)o2)cc1 | inactive
COc1ccc(-c2nnc(SCc3ccc(Cl)cc3)o2)cc1 | inactive
CS(=O)(=O)c1ccccc1-c1nnc(SCc2ccccc2)o1 | inactive
FC(F)(F)Oc1cccc(-c2nnc(SCc3ccccc3)o2)c1 | inactive
FC(F)(F)c1ccc(CSc2nnc(-c3ccccc3)o2)cc1 | inactive
N#Cc1ccc(CSc2nnc(-c3ccccc3)o2)cc1 | inactive
[O-][n+]1ccccc1CSc1nnc(-c2ccccc2)o1 | inactive
CC(C)c1nnc(SCc2ccccc2)o1 | inactive

Compound | outcome
c1ccc(-n2cc(CSc3nnc(C4CCCC4)o3)nn2)cc1 | inactive
CS(=O)(=O)c1ccc(-c2nnc(SCc3ccccc3)o2)cc1 | inactive
c1ccc(-c2ccc(CSc3nnc(-c4ccccc4)o3)cc2)cc1 | inactive
c1ccc(CSc2nnc(-c3ccco3)o2)cc1 | inactive
Fc1cccc(-c2nnc(SCc3ccccc3)o2)c1 | inactive
N#Cc1ccccc1CSc1nnc(-c2ccccc2)o1 | inactive
c1ccc(CCc2nnc(SCc3ccccc3)o2)cc1 | inactive
c1ccc(-c2nnc(SCCC3OCCCO3)o2)cc1 | inactive
COc1ccc(-c2nnc(SCc3ccccn3)o2)cc1 | inactive
Fc1ccc(Cn2cc(CSc3nnc(C4CCCC4)o3)nn2)cc1 | inactive
CCSc1nnc(-c2ccccc2)o1 | inactive
c1ccc(-c2nnc(SCCN3CCN(c4ccccc4)CC3)o2)cc1 | inactive
FC(F)(F)c1cccc(CSc2nnc(-c3ccccc3)o2)c1 | inactive
c1ccc(CNCCSc2nnc(-c3ccccc3)o2)cc1 | inactive
c1ccc(CSc2nnc(-c3ccc(-c4ccccc4)cc3)o2)cc1 | inactive
Fc1ccc(CSc2nnc(-c3cccnc3)o2)cc1 | inactive
O=S(Cc1cn(Cc2ccc(F)cc2)nn1)c1nnc(-c2ccc(Cl)cc2)o1 (stereo unspecified) | inactive
FC(F)(F)Oc1ccc(-c2nnc(SCc3ccccc3)o2)cc1 | inactive
